This passage reports growth results from PubChem BioAssay (NCI).

The structures appear in SMILES notation. About 83,000 compounds went through this panel and 20% of them were active in at least one assay; those are over-represented in the sample as a whole.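 Percent growth is the endpoint: 0 to 100 indicates growth inhibition (40 means 60% inhibition), 0 means no net growth, and negative values indicate cell death.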 Unmarked numbers belong to inactive results. Activity calls are given as the source filed them. The calls were made as follows: active = growth percent below 10; inactive = the rest.

The test system of the assay is HOP-92 NSCLC. The assay is described as follows: NCI-60 one-dose screen, 48 h (100 = growth as untreated, 0 = no growth, -100 = all killed). To be noted: 10 µM unless noted.
As to `CN(C)c1ccc(/C=C/c2ccnc3c(O)cccc23)cc1`, the growth was 53.5%.
With `CCOC(=O)c1cc2c(n1Cc1cccc(OC)c1)-c1oncc1CCC2`, the growth is 67.4%.
With `Cn1nc(C(C)(C)C)cc1NC(=O)Cc1ccc(/C=C2\C(=O)Nc3ccccc32)cc1`, the growth was 59.5%.
Take `Cc1c(C(=O)OCCO)cc(-c2ccc(Cl)cc2)n1-c1ccc(Cl)cc1Cl`: the growth was 91.1%.
Regarding `CCC1=C[C@]2(C3CC(=O)N(c4ccccc4)C3=O)CC(C(C)(C)C)C[C@@H]2[C@@H]2C(=O)N(c3ccccc3)C(=O)[C@H]12` (stereo not given in full), the growth was 84.5%.
On to `Nc1ccc(-c2nn3c(CCC(=O)c4nc5ncccc5[nH]4)nnc3s2)c(O)c1`, for which the growth was 85.4%.
For the compound `CCCCCCc1cc2cc(-c3nc4ccccc4[nH]3)c(=Nc3ccccc3C)oc2cc1O`, the growth is 13.3%.
Consider `COc1ccc(OC)c(N(CCN2C(=O)c3ccccc3C2=O)C(=O)CCl)c1`, for which the growth was -11.4% (active).
The result for `COc1ccc(C)c2sc(N(Cc3cccnc3)C(=O)c3ccc(C#N)cc3)nc12` reads -3.64% (active); that for `O=C(/C=C/c1ccccn1)c1ccc(OCc2nnc(-c3ccc(Cl)cc3)o2)cc1`, 105%; that for `COc1ccc(C2C3=C(COC3=O)N(CCO)c3cc4c(cc32)CCC4)cc1` (stereo not given), 70.8%.
For `CN(C)/C=C1\SC(=Nc2ccc(Cl)cc2)NC1=O`, the growth is 102%.
In the case of `c1ccc(CNc2nc(Nc3ccccc3)nc3ccccc23)cc1`, the growth was -2.52% (active).
On to `COc1ccc2c(c1)C=C1CSCC3=Cc4cc(OC)ccc4OC13O2`, for which the growth is 44.9%.
For the compound `COc1ccc(C(O)(CCC(C)C)C(CN2CCOCC2)c2ccc(Cl)cc2)cc1` (stereo not given), the growth is 77.8%.
In the case of `COC(=O)[C@H]1CCCN1C(=O)[C@H]1CCCN1C(=O)[C@H](Cc1c[nH]c2ccccc12)NC(=S)Nc1cc(C(F)(F)F)cc(C(F)(F)F)c1`, the growth was 88.8%.
Regarding `CCn1c(Cc2ccccc2Nc2c(Cl)cccc2Cl)nnc1SCC(=O)NN1C(=O)/C(=C/c2cccc(OC)c2OC)SC1=S`, the growth is 96.9%.
On to `CCCC(c1nnnn1C1CCCCC1)N1CCN(C(=O)c2ccco2)CC1` (stereo not given), for which the growth is 47.6%.
On to `C1=CC2(C=C1)OC21CCC2(C=CC3(C2)OC3C2CCCCC2)CC1` (stereo not given), for which the growth was 104%.
For `O=C(NC1CCN(Cc2ccccc2)CC1)c1cc(C(=O)NC2CCN(Cc3ccccc3)CC2)cc(C(=O)NC2CCN(Cc3ccccc3)CC2)c1`, the growth was 54.3%.
Turning to `COc1cc(-c2c3c(c(Br)n2Cc2ccccc2)-c2nc(N)sc2CC3)cc(OC)c1OC`, the growth is 76.4%.
Take `NC(CCc1nc2ccccc2c(=O)[nH]1)C(=O)O` (stereo not given): the growth was 108%.
In the case of `Nc1no[n+]([O-])c1-c1nnc2c(n1)-c1ccccc1C2=O`, the growth is 55.1%.
Take `CCOc1ccc(-c2nonc2NC(=O)c2cccc(C)c2)cc1OCC`: the growth is -8.71% (active).
Consider `Cc1ccc(OCCCCCCNCCO)c(C)c1`, for which the growth is 12.8%.
